Screens (PubChem BioAssay)
HEK cytotox: Cytotoxic Profiling in HEK 293 Cell Line of Diverse Libraries Using Quantitative High-Throughput Screening; 94,000 compounds, 6.6% hits; Potency, µM (series often up to 115 µM), for the others: top-dose activity change, negative = cytotoxicity, most hits filed as inhibitors; HEK 293 viability, ATP luminescence (CellTiter-Glo), 48-72 h; further: nearly all actives have a fitted effect of over 60% in size
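Cells seeded first (HEK 293, 250 cells/well), then compound added by pintool. Incubation ran 48 or 72 hr at 37 degree Celsius. CellTiter-Glo was added and luminescence imaged after 10 min at room temperature.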
hNpr1 antagonist: Natriuretic polypeptide receptor (hNpr1) antagonism - Primary qHTS | Atrial natriuretic peptide receptor 1 (Homo sapiens), P16066 | HEK293 hNpr1 GloSensor cGMP, ANP-stimulated luminescence | Potency, µM (doses to about 46.3 µM), for the others: at the highest dose activity change, negative = inhibition, most hits filed as inhibitors | 76,000 compounds, 1.6% hits | AID 1347048, 2019; calls by dose curve; further: nearly all actives have a fitted effect of over 60% in size
Target sequence (P16066 whole entry, looked up): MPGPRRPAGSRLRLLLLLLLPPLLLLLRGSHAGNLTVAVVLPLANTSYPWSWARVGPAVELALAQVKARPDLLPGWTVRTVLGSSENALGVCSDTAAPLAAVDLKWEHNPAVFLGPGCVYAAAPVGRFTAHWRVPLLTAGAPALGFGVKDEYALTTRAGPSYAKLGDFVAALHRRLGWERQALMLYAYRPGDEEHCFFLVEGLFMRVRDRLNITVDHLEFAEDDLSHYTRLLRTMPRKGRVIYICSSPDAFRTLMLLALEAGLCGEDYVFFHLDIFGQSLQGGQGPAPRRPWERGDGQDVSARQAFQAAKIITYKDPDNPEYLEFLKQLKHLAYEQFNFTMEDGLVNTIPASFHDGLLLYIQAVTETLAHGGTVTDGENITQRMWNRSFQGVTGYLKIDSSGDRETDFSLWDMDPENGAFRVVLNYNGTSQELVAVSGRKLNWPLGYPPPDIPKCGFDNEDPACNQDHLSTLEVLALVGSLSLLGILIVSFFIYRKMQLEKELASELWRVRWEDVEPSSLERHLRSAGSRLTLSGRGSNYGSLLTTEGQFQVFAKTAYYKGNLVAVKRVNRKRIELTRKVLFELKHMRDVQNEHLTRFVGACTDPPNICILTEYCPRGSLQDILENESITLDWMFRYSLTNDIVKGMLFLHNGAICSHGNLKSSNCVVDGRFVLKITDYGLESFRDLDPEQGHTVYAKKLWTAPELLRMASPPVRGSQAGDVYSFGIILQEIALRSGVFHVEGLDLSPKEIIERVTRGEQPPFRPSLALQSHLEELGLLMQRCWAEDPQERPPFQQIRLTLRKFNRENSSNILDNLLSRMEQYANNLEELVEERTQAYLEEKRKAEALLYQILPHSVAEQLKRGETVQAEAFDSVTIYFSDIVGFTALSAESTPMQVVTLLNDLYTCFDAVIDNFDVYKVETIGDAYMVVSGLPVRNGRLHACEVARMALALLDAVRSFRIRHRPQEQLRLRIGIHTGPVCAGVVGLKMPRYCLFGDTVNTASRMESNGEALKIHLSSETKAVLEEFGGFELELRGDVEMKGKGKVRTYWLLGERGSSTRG
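HEK293 cells stably expressing human Npr1 and cGMP GloSensor pGS-40F, loaded 2 h with 2% GloSensor reagent, given compound 30 min at room temperature. Luminescence read before and 20 min after 0.1 nM hNppA.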
Luciferase inh: Firefly luciferase inhibition profiling of diverse chemical library using quantitative high-throughput screening. Luciferin 4-monooxygenase (Photinus pyralis), P08659. purified P. pyralis luciferase, luminescence, biochemical. Potency, µM (highest dose often 115 µM), hits mostly inhibitors. 76,000 compounds, 2.5% hits. AID 1347043, 2019; further: nearly all actives have a fitted effect of over 65% in size
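Luminescence read by CCD imaging after purified firefly luciferase (10nM final) was added to substrate buffer holding 10uM D-luciferin and 10uM ATP, pH 7.5, pre-dosed with compound.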
NIH3T3 tox: Cytotoxic Profiling in NIH 3T3 Cell Line of Diverse Libraries Using Quantitative High-Throughput Screening; NIH 3T3 viability, CellTiter-Glo ATP luminescence, 48-72 h; Potency, µM (doses to about 96.7 µM), for inactives: top-dose activity change, negative = cytotoxicity, usual class: inhibitors; 94,000 compounds, 4.3% hits; AID 1345082, 2018; further: nearly all actives have a fitted effect of over 55% in size
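ATP-dependent luminescence (CellTiter-Glo) served as the viability signal for NIH 3T3 cells treated with compound for 48 or 72 hr at 37 °C.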
Starred values were filed as active, the others as inactive; i = inactive; ? = inconclusive; / = no result given; [ ] = another dose, or the depositor's remark. Shown are actives, neighbours in structure and some others; about 11% of the full set was active somewhere. Unless noted, the call rests on the fitted dose curve; in most records, active means well fitted curve in the direction sought with a large enough effect; inconclusive means small, poorly fitted or top-dose-only effect, or another doubt; inactive means no such curve, though single readings can be large; an effect the other way counts as inactive or inconclusive. On the % scale 0 is the no-effect control and ±100 the full control effect; potency means the concentration at half of the fitted maximal effect.

SMILES	HEK cytotox	hNpr1 antagonist	Luciferase inh	NIH3T3 tox
c1ccc(-c2nc3ncccc3[nH]2)nc1	?	21%[70.6 µM]	i	?
O=C(NC1CCN(CCn2nc3n(c2=O)CCCC3)C1)c1ccc(Cl)nc1 (centres undefined)	i	/	/	-3%
Cc1ccc(C(=O)N2CCCC3(C2)Nc2cccnc2NC3=NC2CCCC2)cc1F (centres undefined)	71µM*	3%	i	?
O=C(O)c1ccc(CN2CC(CNC(=O)c3ccccc3)C3(C2)CN(c2ccccc2)C3)cc1 (centres undefined)	5%	0%	i	?
O=C(NC1CCN(C(=O)c2ccc(-c3cncnc3)cc2)CC1)c1ccc(Cl)nc1	-21%	/	/	-21%
COCCNC(=O)c1ccc2nnc(-c3cccc(OC(F)(F)F)c3)n2c1	-25%	/	/	-26%
O=C1CC2(CCN([S+](=O)([O-])c3cccc(C(F)(F)F)c3)CC2)Oc2ccccc21	?	0%	i	?
CC(C)(N)C(=O)N1CCN(c2nc(-c3ccccc3)nc3c2CCC3)CC1	50µM*	-1%	i	?
Cn1ccnc1CN1CCCC12CCN(c1ccc(C(F)(F)F)cn1)CC2	50µM*	-24%	i	?
CN1CCC(C(=O)N2Cc3ccccc3CC3(CCCN(Cc4cccnc4)C3)C2)CC1 (centres undefined)	-6%	/	/	i
CC(=O)NC1CCCN(Cc2cccc(-c3ccc(C)c(Cl)c3)c2)C1 (centres undefined)	20µM*	/	/	35µM*
COCCCNC(=O)c1nc2sccn2c1-c1cccc(C(F)(F)F)c1	2%	/	/	-11%
O=C(NCCCN1CCCCC1)c1cccnc1N1CC2CC(C1)[C@H]1CCCC(=O)N1C2 (some centres undefined)	9%	-2%	i	i
CNc1cc(C2CC(NC(=O)COc3ccc(Cl)cc3C)C2)nc(N)n1 (centres undefined)	18µM*	-10%	i	40µM*
O=C1CC(c2ccccc2)N(Cc2ccncc2)CCCN(C(=O)c2ccsc2)CCN1 (centres undefined)	-7%	-1%	i	-15%
C=C(C)CN(C)C(=O)c1cc(CN2CCC(Cc3ccccc3)CC2)on1	89µM*	-4%	i	-28%
Cc1ccccc1-c1[nH]nc2ncc(-c3cccc(F)c3)nc12	63µM*	-23%[70.6 µM]	20µM*	?
CNC(=O)CCn1ncc2cc(OCc3ccccc3-c3cccc(OC)c3F)ccc21	?	-16%[70.6 µM]	i	45µM*
C[S+](=O)([O-])CCn1ncc2cc(OCc3cccc(-c4cncnc4)c3)ccc21	?	-19%[70.6 µM]	35µM*	?
COc1ccc(OC)c(-c2cnc3[nH]cc(CC(N)=O)c3c2)c1	-26%[172 µM]	?	i	?
CNC(=O)c1cc(C2CC2)nc2onc(C3CCN(C(C)=O)CC3)c12	i	/	/	2%[138 µM]
CCOC(=O)c1ccc(NC(=O)N2Cc3[nH]cnc3C[C@H]2c2nc(C(C)C)no2)cc1	?	1%[70.6 µM]	i	100µM*
Cc1cc(C)n(CCC(=O)N2CC(Oc3ccc(-c4nc(-c5ccccc5)no4)cc3)C2)n1	32µM*	0.4µM*	?	?
O=C1NC(=NC2CCCC2)C2(CCCN(Cc3ccccc3)C2)N1c1cccnc1 (centres undefined)	-10%	/	/	25µM*
Cn1nc2n(c1=O)CCN(S(=O)(=O)c1ccccc1C(F)(F)F)CC2	-13%	-1%	i	-13%
SMILES	HEK cytotox	hNpr1 antagonist	Luciferase inh	NIH3T3 tox
CN(C)CCCC(=O)N1Cc2ccccc2CC2(CCCCN2CC2CCNCC2)C1 (centres undefined)	-5%	/	/	-3%
COc1ccc(Nc2cnc3ccc(-c4ccc(OC)c(OC)c4)nn23)cn1	63µM*	1%[70.6 µM]	?	32µM*
COc1ncccc1-c1ncc2c(n1)OCCN(c1ccccc1)C2=O	0%[172 µM]	-1%[70.6 µM]	i	?
C[S+](=O)([O-])N1Cc2ccccc2CC2(CCCCN2Cc2ccncc2)C1 (centres undefined)	-28%	/	/	-11%
Cc1ccc(NC(=O)N2CCc3c(C(=O)N(C)C)cccc32)cc1	2%	-1%	16µM*	?
CC1=C[C@@H](CNS(=O)(=O)c2cccs2)[C@H](C(C)C)C[C@H]1CC(=O)NCCN1CCOCC1	-22%	2%	i	25µM*
COCc1cccc(-c2n[nH]c3c2CC(=O)N(Cc2ccc(OC)cc2)C3)c1	?	-22%[70.6 µM]	i	25µM*
O=C(c1ccoc1)N1CCC2(CCC2N2CCOCC2)CC1 (centres undefined)	i	/	/	-8%
Cc1cc(Cn2cc3c4c(cccc42)[C@H](CC(C)C)N[C@H](C(=O)NCCN2CCCC2)C3)no1	28µM*	-7%	i	22µM*
O=[S+]([O-])(Nc1cc(-c2ccccn2)nn1-c1ccccc1)c1ccccc1	-33%	/	/	?
CC1CCN(c2ncncc2-c2nc(-c3ccccc3)no2)CC1	79µM*	2%	?	?
CCOC(=O)[C@H]1C[C@@H]2O[C@H]1[C@H]1CN(C(=O)OC)C[C@H]1[C@@H]2O	-25%	/	/	?
COc1ccc(CN2CCC3(C2)C(=NC2CCCCC2)NC(=O)N3c2cccnc2)cc1 (centres undefined)	i	/	/	32µM*
O=C(Nc1ccccc1)c1ccc(-c2cccc3c2CCNC3)o1	?	-24%	i	45µM*
Cc1ccc(-n2nc(C)c([C@@H]3C=C[C@@H](NCc4cccc(C#N)c4)C3)c2C)cc1Cl	25µM*	?	?	?
COc1ccccc1Cn1c(=O)c(C(=O)NCC(F)F)nc2cccnc21	-5%	/	/	-14%
COc1ccc(Cc2nc3nccc(-c4ccc(OC)cc4)n3n2)cc1	?	5%	i	-29%
Cc1ccc(CN(C(=O)c2ccco2)c2ccc(CC(=O)N(C)Cc3ccccc3)cc2)cc1	32µM*	-20%	i	?
Fc1ccc(-c2cnc3n2C[C@H](CNCc2ccccn2)OC3)cc1	?	-4%[70.6 µM]	i	-19%[138 µM]
O=C(NCC(F)F)c1cc(-c2cccc(C(F)(F)F)c2)c2cccn2n1	35µM*	/	/	?
COc1ccccc1-c1ccnc(N[C@H]2CO[C@H]3[C@@H]2OC[C@@H]3NS(=O)(=O)c2ccc(NC(C)=O)cc2)n1	?	?	i	?
COc1cccc(C(O)c2nc(C(=O)Nc3ccc4c(c3)NC(=O)CO4)c(C)o2)c1 (centres undefined)	89µM*	-4%[70.6 µM]	63µM*	?
Cc1cnc(C2CN(C(=O)C(C)c3ccccc3)C2)n1Cc1ccccc1 (centres undefined)	-27%	/	/	-25%
Cc1ccccc1NC(=O)c1cnc2c(c1)N(C(=O)CCc1ccccc1)CCC2	100µM*	?	i	-21%[138 µM]
COc1ccc2[nH]c3c(c2c1)CCNC31CCN(C(=O)c2sccc2C)CC1	?	?	i	-31%
Cc1ccc(C(=O)N2CCCN(C(=O)C3CC3)C(c3ccccc3)CC(=O)NCC2)s1 (centres undefined)	-1%	-12%	i	-12%
COc1cccc(NC(=O)Cn2c(-c3cccc(Cl)c3)nc(C)c(CCO)c2=O)c1	79µM*	-20%	i	?
COc1ccc(C(=O)N[C@@H]2C=C[C@@H](c3c(C)nn(Cc4ccccc4)c3C)C2)cc1	?	-3%[70.6 µM]	?	?
COc1ccccc1-c1cnc(Nc2ccccc2)c2c1CCO2	?	-23%[70.6 µM]	i	?
COc1ncccc1CNC[C@H]1Cn2cc(-c3ccc4c(c3)OCCCO4)nc2CO1	89µM*	-2%[70.6 µM]	50µM*	?
